Reference: PubChem BioAssay (NCATS)
Values joined by “and” are separate entries in the source; they are usually repeats but may differ in a detail not shown here. Identical values can stand only once. Records with an inconclusive call do not appear. A call without a number means that no potency is given here. A number with no mark means an inactive call. Active and inactive are the calls of the source. Calls follow the shape of the dose curve; as a rule, active = well fitted curve in the direction sought with a large enough effect; inconclusive = small, poorly fitted or top-dose-only effect, or another doubt; inactive = no such curve, though single readings can be large; an effect the other way counts as inactive or inconclusive.

Assays:
[1] = Quantitative highthroughput screen to assess conditional lethalithy of NOMO1 cells grown in RPMI1640 with untreated serum (RPMI+s) (AID 1963876); also: nearly all actives have a fitted effect of over 35% in size
How it was run: (§1)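 Each medium arm—HPLM with 10% dialyzed FBS, or RPMI1640 with 5 mM glucose and 10% untreated or dialyzed FBS—was screened against an 11-point, 3-fold compound titration for 48 h at 37 °C, with CellTiter-Glo luminescence as endpoint.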

[2] = Quantitative highthroughput screen to assess conditional lethalithy of NOMO1 cells grown in Human Plasma-Like Medium with dialyzed fetal bovine serum (HPLM+ds) (AID 1963878); also: nearly all actives have a fitted effect of over 35% in size
How it was run: as §1

[3] = Quantitative highthroughput screen to assess conditional lethalithy of P12 Ichikawa cells grown in Human Plasma-Like Medium with dialyzed fetal bovine serum (HPLM+ds) (AID 1963879); conditions: Potency: viability; also: nearly all actives have a fitted effect of over 35% in size; as to viability: series mostly up to about 46 µM
How it was run: as §1

[4] = Quantitative highthroughput screen to assess conditional lethalithy of P12 Ichikawa cells grown in RPMI1640 with dialyzed fetal bovine serum (RPMI+ds) (AID 1963880); conditions: Potency: P12-Ichikawa viability; also: nearly all actives have a fitted effect of over 35% in size
How it was run: as §1

[5] = Quantitative highthroughput screen to assess conditional lethalithy of P12 Ichikawa cells grown in RPMI1640 with untreated serum (RPMI+s) (AID 1963881); conditions: Potency: viability; also: nearly all actives have a fitted effect of over 35% in size; as to viability: series mostly up to about 46 µM
How it was run: as §1

[6] = Quantitative highthroughput screen to assess conditional lethalithy of SEM cells grown in Human Plasma-Like Medium with dialyzed fetal bovine serum (HPLM+ds) (AID 1963882); also: nearly all actives have a fitted effect of over 35% in size; as to viability: series mostly up to about 46 µM
How it was run: as §1

[7] = Quantitative highthroughput screen to assess conditional lethalithy of SEM cells grown in RPMI1640 with unreated serum (RPMI+s) (AID 1963883); also: nearly all actives have a fitted effect of over 35% in size
How it was run: as §1

[8] = Quantitative highthroughput screen to assess conditional lethalithy of SEM cells grown in RPMI1640 with dialyzed fetal bovine serum (RPMI+ds) (AID 1963884); also: nearly all actives have a fitted effect of over 35% in size; as to viability: series mostly up to about 46 µM
How it was run: as §1

[9] = Cellular viability qHTS for adrenocortical cancer (ACC) cell line SW-13 (AID 1963989); conditions: SW-13 ACC cells viability, CellTiter-Glo, 48 h; activity (max response): active compounds read low; also: nearly all actives have a fitted effect of over 65% in size;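 as to activity (max response): cells grown in serum-free medium with ITS supplement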
How it was run: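 Here, serum-free SW-13 cultures were dosed up to 46 uM. Following 48 h, ATP-dependent luminescence (CellTiter-Glo) reported viable cells, and logistic modeling produced IC50 values.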

[10] = Cellular viability qHTS for adrenocortical cancer (ACC) cell line NCI-H295R (AID 1963990); also: nearly all actives have a fitted effect of over 60% in size
How it was run: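 Viability of NCI-H295R after 48 h of treatment (final up to 46 uM) measured through cellular ATP luminescence.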
Potency is read from the fitted curve at half-maximal effect.

Row | Structure (SMILES) | Potency [1] | Potency [2] | Potency [3] | Potency [4] | Potency [5] | Potency [6] | Potency [7] | Potency [8] | activity (max response) [9] | Potency [10] | Potency [9]
1 | CCCCCCCCCCCCCCCC(=O)OC[C@@H](NC(=O)C(Cl)Cl)[C@H](O)c1ccc([N+](=O)[O-])cc1 | inactive | inactive | inactive | inactive | inactive | inactive | inactive | inactive |  |  | 
2 | CC(C)c1ccc2oc3nc(N)c(C(=O)O)cc3c(=O)c2c1 | inactive | inactive | inactive | inactive | inactive | inactive | inactive | inactive | -3.22% and -4.54% | inactive | 
3 | O=C1NCCc2[nH]c(-c3ccncc3)cc21 | 18.7 µM (active) | 18.7 µM (active) | 16.6 µM (active) | 14.8 µM (active) | 14.8 µM (active) | 13.2 µM (active) | 13.2 µM (active) | 14.8 µM (active) |  | 7.08 µM (active) | 7.94 µM (active)
4 | C[C@]12C=CC(=O)N[C@@H]1CC[C@H]1[C@H]3CC[C@@H](C(=O)Nc4cc(C(F)(F)F)ccc4C(F)(F)F)[C@@]3(C)CC[C@@H]12 | inactive | inactive | inactive | inactive | inactive | inactive | inactive | inactive |  |  | 
5 | CCCCCCOC(=O)N=C(N)c1ccc(NCc2nc3cc(C(=O)N(CCC(=O)OCC)c4ccccn4)ccc3n2C)cc1 | 26.4 µM (active) | 20.9 µM (active) | inactive |  |  | inactive | inactive | inactive |  |  | 
6 | CN1[C@H]2CC[C@H]1CC(OC(=O)c1c[nH]c3ccccc13)C2 (stereo not given in full) | inactive | inactive |  | inactive | inactive | inactive | inactive | inactive |  |  | 
7 | c1ccc(-c2nn3c(c2-c2ccnc4cc(OCCN5CCOCC5)ccc24)CCC3)nc1 | inactive | 18.7 µM (active) | inactive | inactive |  |  | inactive |  |  | inactive | 
8 | CCCCN1CCC(CNC(=O)c2c3n(c4ccccc24)CCCO3)CC1 | inactive | inactive | 18.7 µM (active) |  | 16.6 µM (active) |  | inactive | inactive |  |  | 
9 | O=C(O)[C@H](Cc1c[nH]c2ccccc12)N1C(=O)c2ccccc2C1=O | inactive | inactive | inactive | inactive | inactive |  |  |  | -15.6% | inactive | 
10 | C=CCNc1c(O)cc2c(O)c1C[C@@H](C)C[C@H](OC)[C@@H](O)[C@@H](C)C=C(C)[C@H](OC(N)=O)[C@@H](OC)C=CC=C(C)C(=O)N2 | 10.5 µM (active) | 13.2 µM (active) |  |  |  | 1.66 µM (active) | 0.833 µM (active) | 0.833 µM (active) |  |  | 
11 | O=[N+]([O-])c1ccc(Nc2ccccc2-c2ccccc2)c2nonc12 | inactive | inactive | inactive | inactive | inactive |  |  |  |  | 11.2 µM (active) | 8.91 µM (active)
12 | OC1CCC(Nc2ncc3nc(Nc4c(F)cc(F)cc4F)n([C@@H]4CCOC4)c3n2)CC1 (stereo not given in full) | inactive | inactive | inactive | inactive | inactive | inactive |  | inactive |  | inactive | 
13 | Fc1ccc(C(c2ccc(F)cc2)N2CCN(CC=Cc3ccccc3)CC2)cc1 | inactive | inactive | inactive | inactive | inactive | inactive |  |  |  |  | 
14 | C[C@@H]1CCN(C(=O)CC#N)C[C@H]1N(C)c1ncnc2[nH]ccc12 | inactive | inactive | inactive | inactive | inactive | inactive | inactive | inactive |  |  | 
15 | C[C@@H]1[C@H](C)CC[C@]2(C(=O)O)CC[C@]3(C)C(=CC[C@@H]4[C@@]5(C)C[C@@H](O)[C@H](O)[C@@](C)(CO)[C@H]5CC[C@]43C)[C@@H]12 | inactive | inactive | inactive | inactive | inactive |  |  |  |  |  | 
16 | O=[N+]([O-])c1cn2c(n1)OC[C@@H](OCc1ccc(OC(F)(F)F)cc1)C2 | inactive | inactive | inactive |  | inactive | inactive | inactive | inactive |  | inactive | 
17 | OCCN1C[C@H](O)[C@@H](O)[C@H](O)[C@@H]1CO | 0.105 µM (active) |  | 2.64 µM (active) | 2.96 µM (active) | 2.64 µM (active) | inactive | inactive | inactive |  |  | 
18 | Clc1ccc(COC(Cn2ccnc2)c2ccc(Cl)cc2Cl)cc1 (stereo not given) | inactive |  | inactive | 5.9 µM (active) |  | inactive |  | inactive |  |  | 
19 | O=C(O)c1ccc(-c2cc3cccnc3c(-c3ccc4nonc4c3)n2)cc1 | inactive |  | inactive |  | inactive |  |  |  |  |  | 
